CHX counter – Cycloheximide Counterscreen for Small Molecule Inhibitors of Shiga Toxin; cell reporter, cycloheximide protein synthesis inhibition counterscreen; 300,000 compounds, 12% hits; AID 2314, 2010; max response, %; in the data active means max response mostly above about 13%, no sharp cut-off; inactive means mostly below about 14%; further: read at 38.3 µM for the half of the compounds with a filed dose; 0% is about no effect
HCV inhibitor – qHTS Assay for Inhibitors of Hepatitis C Virus (HCV); Potency, µM (doses to about 41.8 µM), for inactives: at the top dose activity change, negative = inhibition, usual class: inhibitors; 340,000 compounds, 3.4% hits; Huh7.5.1 HCVcc-Cre infection, luciferase reporter, 44 h; further: potency means the concentration at half of the fitted maximal effect; on the % scale 0 is the no-effect control and ±100 the full control effect
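Infectious HCVcc-Cre (~0.5 moi) was added to cells just after compound, with cells seeded 4 h earlier at 1,000 per well. Luciferase activity after 44 h culture reported infection; substrate was incubated 15 min at room temperature before reading.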
Pf growth 48h – Primary qHTS for delayed death inhibitors of the malarial parasite plastid, 48 hour incubation | P. falciparum luciferase growth in erythrocytes, 48 h | Potency, µM (doses to about 28.7 µM), inactives show at the top dose activity change, negative = inhibition, hits mostly inhibitors | 310,000 compounds, 5.9% hits; further: potency means the concentration at half of the fitted maximal effect; on the % scale 0 is the no-effect control and ±100 the full control effect
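First compound was added to culture medium, then infected red cells at 0.1% parasitemia and 2% hematocrit (final). After incubation at 37 C under 5% CO2, luciferase detection reagent was dispensed and light output recorded.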
AMA1-RON2 inh – qHTS for Inhibitors of AMA1-RON; Towards Development of Antimalarial Drug Lead: Primary Screen; AlphaScreen AMA1-biotinylated RON2 peptide binding; Potency, µM (series often up to 58.2 µM), for inactives: at the top dose activity change, negative = inhibition, hits mostly inhibitors; 360,000 compounds, 0.2% hits; AID 720542, 2013;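 further: potency means the concentration at half of the fitted maximal effect; 0% = vehicle wells and -100% = peptide control; nearly all actives have a fitted effect of over 45% in size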
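AMA1 (3D7) with his tag at 25 nM final met compounds first, then biotinylated RON2 peptide at 25 nM; detection used donor plus acceptor beads, 10 µg/mL apiece, read by AlphaScreen after 30 min at room temperature.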
Shiga inhibitor – A qHTS for Small Molecule Inhibitors of Shiga Toxin | 290,000 compounds, 9.2% hits | Vero cells, Shiga toxin protein synthesis inhibition reporter | AID 2315, 2010 | inhibition, % at 38.7 µM; in the data active means inhibition mostly above about 28%, no sharp cut-off; inactive means mostly below about 43%; further: 0% is about no effect
Pf growth 96h – Primary qHTS for delayed death inhibitors of the malarial parasite plastid, 96 hour incubation; P. falciparum luciferase reporter growth, 96 h; Potency, µM (top dose mostly 28.7 µM), for the others: at the highest dose activity change, negative = inhibition, actives largely listed as inhibitors; 320,000 compounds, 6.9% hits; further: potency means the concentration at half of the fitted maximal effect; on the % scale 0 is the no-effect control and ±100 the full control effect
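Luminescence readout: decreased luciferase signal marks inhibited growth of reporter-expressing P. falciparum in infected red cells (2% hematocrit, 0.05% parasitemia final), exposed to compound two generations (96 h, 37 C, 5% CO2).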
The depositor's hits bear a star; ? = inconclusive; / = no result shown; [ ] = another dose, or the depositor's remark. Rows were chosen to be rich in hits. Some 21% of all compounds tested hit in one or more screens of this group. Unless noted, the call rests on the fitted dose curve; in most records, active means well fitted curve in the direction sought with a large enough effect; inconclusive means small, poorly fitted or top-dose-only effect, or another doubt; inactive means no such curve, though single readings can be large; an effect the other way counts as inactive or inconclusive.

SMILES	CHX counter	HCV inhibitor	Pf growth 48h	AMA1-RON2 inh	Shiga inhibitor	Pf growth 96h
CN(C)c1ccc(N=C/C=C2\N(C)c3ccccc3C2(C)C)cc1	68.2*	?	?	?	167.2*	?
COc1ccc(S(=O)(=O)N2CCC(C(=O)NCc3ccncc3)CC2)cc1	-3.0	-2.9%	-5.1%	-3.0%	-4.2	2.1%
CN(Cc1cccnc1)C(=O)c1cc(COc2ccc3c(c2)CCCC3)on1	69.7*	/	?	8.0%	81.9*	3.6%
CN(CC(=O)Nc1ccc(F)cc1)C(=O)C1CCN(S(=O)(=O)c2ccc3c(c2)OCCO3)CC1	/	?	?	-5.1%	/	?
CCSc1nnc(SCC(=O)NC2CCCCC2)s1	/	-2.0%	2.6%	-10.6%	/	17.3%
Cc1ccc(CN2C(=O)S/C(=C\c3ccccc3OCC(=O)O)C2=O)cc1	-0.9	3.2%	4.8%	-1.6%	11.2	5.22µM*
COC(=O)c1ccccc1-c1c2ccc(=N)cc-2oc2cc(N)ccc12	/	?	1.31µM*	14.6%	/	0.329µM*
O=[N+]([O-])c1ccc(COn2nnc3ccccc32)cc1	14.2*	-10.8%	21.2%	-4.2%	45.1	39.2%
COC(=O)C[C@H]1c2cc(F)ccc2S(=O)(=O)N1Cc1ccccc1	/	5.8%	/	18.5%	/	/
Cc1cccc(-c2nc(CS(=O)CC(=O)NCCc3ccc(Cl)cc3)c(C)o2)c1 (centres undefined)	-5.6	?	14.3%	5.3%	7.3	20.9%
Cc1ccc(C2=NCCn3nc4cc([N+](=O)[O-])ccc4c32)cc1	/	14.2%	?	35.3%	/	-41.9%
CC(C)n1ncc2c(C(=O)NCCc3ccc(S(N)(=O)=O)cc3)cc(C3CC3)nc21	/	-3.7%	-7.3%	-4.2%	/	?
O=C(CO/N=C/c1ccc(OC(F)F)cc1)N1CCc2ccccc21	1.3	-1.1%	0.5%	2.2%	17.5	11.3%
COc1ccc(C(CNC(=O)CNC(=O)c2ccccc2Cl)N2CCCC2)cc1 (centres undefined)	/	26.1%	?	59.7%	/	?
CSCCC(C(=O)Nc1c(C)cccc1C)n1c(-c2cc(C)cs2)nc2ccccc21 (centres undefined)	/	/	/	5.6%	/	/
COc1ccc(O)c(-c2cc(-c3ccccc3[N+](=O)[O-])[nH]n2)c1	24.8*	8.3%	30.9%	20.1%	-3.5	-5.3%
OCCN1CCN(c2nc(-c3ccccc3O)nc3ccccc23)CC1	-2.8	22.4µM*	-17.2%	2.5%	-1.2	?
Cc1ccc(CNC(=O)c2ccc(S(=O)(=O)N(C)C)cc2)n1C	-4.7	8.9%	-2.5%	1.8%	-6.1	4.3%
Cc1cc(=O)oc(C)c1C(=O)NNC(=O)C1(C)CC1Br (centres undefined)	-1.5	-2.0%	40.9%	10.9%	-4.5	31.9%
O=C1NC(=O)/C(=C\c2ccc(Br)o2)S1	23.4*	10.9%	30.9%	11.4%	19.9*	4.8%
COc1ccc(-c2ccc(SCC(=O)c3cccs3)nn2)cc1OC	14.7	?	-34.3%[1.15 µM]	-11.8%	55.7*	?
CC(=O)NC(c1ccccc1)c1nc(-c2cccc(C(F)(F)F)c2)cs1 (centres undefined)	/	/	/	9.7%	/	/
O=C(CN1CCN(S(=O)(=O)c2ccc(F)c(Cl)c2)CC1)N1CCNC1=O	/	16.6%	-5.1%	-7.7%	/	18.8%
CC(Cl)C(=O)NC(=O)NC12CC3CC(CC(C3)C1)C2 (centres undefined)	-2.3	10.8%	?	-9.5%	2.7	13.1µM*
CC12CC3CC(C)(C1)CC(C(=O)Nc1nncs1)(C3)C2	0.9	3.6%	8.9%	-10.4%	-6.3	0.0%
SMILES	CHX counter	HCV inhibitor	Pf growth 48h	AMA1-RON2 inh	Shiga inhibitor	Pf growth 96h
O=C(NCCCN1CCCC1=O)c1cc2c(s1)CCCCC2	48.7*	-8.0%	52.8%	-8.0%	73.2*	60.2%
Cc1ccc(OCc2ccc(C(=O)N3CCCC3)o2)cc1C	34.3*	-14.2%	?	-11.8%	75.8*	-4.4%
CC[C@]1(C(=O)OC)[C@H]2C(=O)N(C)C(=O)[C@H]2[C@H]2CN=C(SCC3CC3)N21	/	20.0%	/	5.7%	/	/
CC(C)CN1CCC(=O)N([C@H](CSc2ccccc2)Cc2ccccc2)CC1	-0.3	?	?	-3.6%	5.3	13.1µM*
Cc1ccc(-c2cc(-c3cccs3)[nH]n2)c(O)c1	40.9*	-27.1%	/	9.1%	72.1*	?
CC(OC(=O)CCc1c[nH]c2ccccc12)C(=O)c1ccccc1 (centres undefined)	1.9	17.0%	7.8%	-23.2%	17.3	?
COc1cc(C2C(C#N)=C(N)N(c3sc4c(c3C#N)CCCC4)C3=C2C(=O)CC(C)(C)C3)cc(OC)c1OC (centres undefined)	-0.1	7.0%	?	12.0%	-15.6	11.7µM*
Cc1ccccc1NC(=S)N/N=C/c1ccc(O)cc1O	41.4*	-24.6%	0.0%	62.1%	100.5*	?
COc1ccc(S(=O)(=O)Nc2noc3ccccc23)cc1OC	-1.4	12.2%	-3.8%	43.7%	-8.2	-15.4%
Cc1ccccc1-c1nnc(NC(=O)c2cc3ccccc3oc2=O)s1	-3.0	1.0%[8.37 µM]	2.2%	/	-14.7	-19.5%
CN1CCN(NS(=O)(=O)c2ccc(Cl)cc2)CC1	-0.8	9.5%	13.4%	31.9%	-12.6	-2.5%
O=C1c2sc3nc4ccccc4n3c2C(=O)N1c1ccccc1Cl	20.5*	?	?	31.9%	116.3*	/
CCOC(=O)c1c(NC(=O)CSc2nnc(C)s2)sc2c1CCCCC2	-1.2	10µM*	-17.4%	-18.1%	9.2	16.6%
C=C(C)c1cccc(C(C)(C)NC(=O)Nc2ccc(OC)cc2)c1	-4.5	-18.2%	-22.9%[5.75 µM]	-3.9%	28.3	?
Cc1cn2c(N)c(C=C3C=C(Cl)C(=O)C(Cl)=C3)c(=O)nc2s1	0.6	9.6%	-27.5%	42.0%	3.7	7.6%
COc1ccc(C(=O)Cc2cc(OC)c(OC)cc2[N+](=O)[O-])c(OC)c1	11.2	4.9%	?	-0.9%	-8.3	?
COc1cccc(-c2nc(N3CCCCC3C)c3ccccc3n2)c1O (centres undefined)	1.9	8.91µM*	?	-25.6%	-14.4	3.2%
C/C(=N/NC(=O)c1cc(C)[nH]n1)c1ccco1	26.6*	8.4%	54.4%	60.4%	41.7*	343.4%
O=C(Cc1ccc(Br)cc1)OCC(=O)c1ccc[nH]1	/	8.8%	/	9.4%	/	/
CN1CCN(C(=O)/C=C/c2ccccc2)CC1	-3.7	-1.0%	0.2%	6.5%	-6.0	90.2%
O=[N+]([O-])c1ccccc1-c1cc(-c2cc(Cl)ccc2O)n[nH]1	21.8*	?	?	60.0%	50.4	-0.3%
